Measurements taken from PubChem BioAssay AID504840 (Johns Hopkins Ion Channel Center, 2011).
About 890 (59%) of roughly 1,500 compounds were called active.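 The calls were made as follows: active = inhibition of the choline-evoked signal at any tested dose together with a fitted dose-response curve; inactive = no inhibition at any dose or no curve.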 The set was probably picked from earlier hits. Only a sample is shown. Potency and affinity values are given separately.

Each compound was assayed against High affinity choline transporter 1 (Homo sapiens) (UniProt Q9GZV3) (assay: human choline transporter blockers, potency – cell-based, 5-point CRC, membrane potential dye, dose response (AID 504840;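 also: 0% = buffer-only response and 100% = EC90 choline response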)). Settings: HEK293-CHT, choline-induced depolarization, CHT with LV-to-AA double alanine mutation; series mostly up to 37 µM; inhibition: at the top concentration.
Chain of High affinity choline transporter 1 (Homo sapiens) (Q9GZV3 whole entry, looked up): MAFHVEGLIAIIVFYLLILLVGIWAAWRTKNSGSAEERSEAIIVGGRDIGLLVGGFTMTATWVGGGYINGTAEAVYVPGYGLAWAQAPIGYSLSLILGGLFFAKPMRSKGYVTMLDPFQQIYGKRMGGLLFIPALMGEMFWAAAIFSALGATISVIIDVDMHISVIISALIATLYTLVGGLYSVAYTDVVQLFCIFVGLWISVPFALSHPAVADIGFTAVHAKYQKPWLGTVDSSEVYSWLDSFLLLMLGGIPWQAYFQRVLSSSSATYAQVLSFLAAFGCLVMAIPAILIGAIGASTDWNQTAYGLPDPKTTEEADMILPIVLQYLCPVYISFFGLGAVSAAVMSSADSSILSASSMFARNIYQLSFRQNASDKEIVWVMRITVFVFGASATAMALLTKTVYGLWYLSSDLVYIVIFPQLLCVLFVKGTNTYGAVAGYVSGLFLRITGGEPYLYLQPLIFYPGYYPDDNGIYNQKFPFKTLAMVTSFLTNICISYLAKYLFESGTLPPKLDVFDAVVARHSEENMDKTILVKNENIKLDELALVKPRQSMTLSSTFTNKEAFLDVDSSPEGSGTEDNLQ

inhibition, inactive:
CCN(CC)CCCN1C=C2C(=O)C(C)(OC(=O)CCC(=O)OC)C(=O)C=C2C=C1C1CC1 (stereo not drawn) 59.8%, Cc1ccc(OCC(=O)NNC(=S)NC(=O)C(C)(C)C)c(Br)c1 49.2%, CC(Oc1ccc2ccccc2c1)C(=O)NNC(=S)NC(=O)c1ccco1 (stereo not drawn) 21.3%, CCCCCc1cc(=O)oc2c(C(CCN3CCCCC3)c3cc(OC)c(OC)c(OC)c3)c(OC)cc(OC)c12 (stereo not drawn) 64.2%, COc1cc(CN(C)Cc2cc(=O)n3ccsc3n2)ccc1OC(F)F 20.5%, COc1ccc(CNC(=O)[C@H](C)NC(=O)N2CCn3c2nc2ccccc23)cc1 45.6%, O=C(Cn1nc(C(F)(F)F)c2c1CCC2)NCc1ccc(F)cc1 29.8%, CC(=O)NC(CC(=O)NCCN1C(=O)S/C(=C\c2ccccc2)C1=O)c1ccccc1 (stereo not drawn) 41.9%, CN1CCN(C(=O)CCN2C(=O)S/C(=C/c3ccc(Cl)cc3)C2=O)CC1 50.5%, COc1ccc(/C=C2/SC(=S)N(CCCC(=O)N3CCN(C)CC3)C2=O)cc1 30.2%, CC(/C=C1\NC(=S)NC1=O)=C\c1ccccc1 14.5%, O=C(O)CN1C(=O)/C(=C/C=C/c2ccccc2)SC1=S 43%, CN1CCN(C(=O)CCN2C(=O)/C(=C/c3cccc(Br)c3)SC2=S)CC1 38.4%, CCC(C(=O)N1CCOCC1)n1c(C(=O)OC)cc2occc21 (stereo not drawn) 11.2%, C=CCn1c(SCC(=O)NC(=O)NC2CCCC2)nnc1C1CCCCC1 22.3%, Cc1nc(SCC(=O)NC(=O)NCc2ccccc2)nc(C)c1C 27.6%, CC(=O)Nc1cc(NC(C)=O)cc(C(=O)OC(C)C(=O)Nc2ccc(S(=O)(=O)N3CCCC3)cc2)c1 (stereo not drawn) 55.2%, CN(c1cccc(NC(=O)Nc2cccc(Cl)c2)c1)S(C)(=O)=O 39.9%, CC(=O)Nc1cccc(C(=O)OC(C)C(=O)Nc2ccc(S(=O)(=O)N3CCCC3)cc2)c1 (stereo not drawn) 48.4%, Cc1cc(C)n2c(SCC(=O)NC3CCCCC3C)nnc2n1 (stereo not drawn) 2.51%, CC1CCC(NC(=O)CCn2ccc3cc(S(=O)(=O)N4CCCC4)ccc32)CC1 (stereo not drawn) 51.3%, CC1CCCCC1NC(=O)c1ccc2c(c1)[nH]c(=O)n2C1CCCC1 (stereo not drawn) 58.6%, Cc1ccc(S(=O)(=O)N2CCCCC2)cc1NC(=O)CSc1nncn1-c1ccccc1 63.5%, CCCc1nc2oc3c(NCC4CCCO4)ncnc3c2c2c1COC(C)(C)C2 (stereo not drawn) 65.7%, CCCN(CCC)Cc1c(C(=O)N/N=C/C(C)=C\c2ccco2)nnn1-c1nonc1N 32.6%, COc1ccccc1C(=O)NC1CCN(C(=S)NCCc2ccccc2)CC1 26.5%, COc1ccc(OCC(O)Cn2c(=N)n(Cc3ccccc3)c3ccccc32)cc1 (stereo not drawn) 70.1%, Cc1ccc(OCC(O)Cn2c(=N)n(Cc3ccccc3)c3ccccc32)cc1 (stereo not drawn) 70.7%
